Experimental data reported in the antibiotic and cytotoxicity screens of Wong et al. (2023).
Hit rate of the full screen: of about 39,000 compounds, about 3,300 (8.5%) were called active. The list comes from a sample in which actives are over-represented; it also holds similar structures and randomly drawn compounds.

test system: HepG2; assay: cytotoxicity call (relative viability < 0.9); details: 10 µM

| SMILES | cytotoxicity call |
| --- | --- |
| C[C@@H]1CN([C@@H](C)CO)C(=O)c2cc(NS(=O)(=O)c3ccc(F)cc3)ccc2O[C@H]1CN(C)Cc1ccc(Cl)c(Cl)c1 | inactive |
| O=C(Nc1ccno1)N1CCOCC1 | inactive |
| Cc1cc(=O)n(CCO)c(=O)[nH]1 | inactive |
| Cc1ccc(S(=O)(=O)Nc2ccc3c(c2)C(=O)N([C@H](C)CO)C[C@H](C)[C@@H](CN(C)C(=O)Nc2ccc(F)cc2)OCCCC[C@H](C)O3)cc1 | active |
| COc1cc(NC(C)CCCN)c2ncccc2c1.O=P(O)(O)O.O=P(O)(O)O (stereo not given) | active |
| COc1ccc(CN(C)C[C@H]2Oc3ccc(NC(=O)Nc4ccc(C(F)(F)F)cc4)cc3C(=O)N([C@H](C)CO)C[C@H]2C)cc1 | active |
| C[C@H](CO)N1C[C@H](C)[C@@H](CN(C)Cc2ccc(C(=O)Nc3ccccc3N)cc2)Oc2ccc(NC(=O)Nc3cccc4ccccc34)cc2C1=O | inactive |
| CN1CCN(C(=O)C[C@H]2CC[C@@H]3[C@H](COc4ccc(NC(=O)c5ccc(F)c(F)c5)cc4C(=O)N3C)O2)CC1 | inactive |
| CCS(=O)(=O)N1CCO[C@]2(COCCN(c3cncnc3)C2)C1 | inactive |
| O=C(C[C@H]1CC[C@H]2[C@@H](COC[C@@H](O)CN2S(=O)(=O)c2ccccc2)O1)NCc1ccc2c(c1)OCO2 | inactive |
| C[C@H](CO)N1C[C@H](C)[C@@H](CN(C)Cc2ccc(Cl)c(Cl)c2)OCCCC[C@H](C)Oc2ccc(NS(=O)(=O)c3cccs3)cc2C1=O | inactive |
| C[C@@H]1CCCCO[C@H](CN(C)Cc2ccc(C(F)(F)F)cc2)[C@@H](C)CN([C@@H](C)CO)C(=O)c2cc(NC(=O)Nc3ccc(C(F)(F)F)cc3)ccc2O1 | inactive |
| COCCOC(=O)N1C(=O)[C@@]2(c3cc(C#CC4(O)CCCCCC4)ccc31)[C@H](c1ccc(OCCO)cc1)N1[C@H](c3ccccc3)[C@H](c3ccccc3)OC(=O)[C@H]1[C@@H]2C(=O)N1CCN(c2ncccn2)CC1 | inactive |
| C[C@@H]1CN([C@H](C)CO)C(=O)c2cc(NS(=O)(=O)c3cn(C)cn3)ccc2O[C@@H](C)CCCCO[C@@H]1CN(C)S(=O)(=O)c1ccc(F)cc1 | inactive |
| COc1ccc(S(=O)(=O)N(C)C[C@@H]2Oc3c(NC(=O)c4ccncc4)cccc3C(=O)N([C@@H](C)CO)C[C@@H]2C)cc1 | inactive |
| Cc1noc(C)c1S(=O)(=O)Nc1cccc2c1O[C@H](CN(C)C(=O)NC1CCCCC1)[C@H](C)CN([C@@H](C)CO)C2=O | inactive |
| C[C@H]1CN([C@@H](C)CO)C(=O)c2cccc(NC(=O)c3cnccn3)c2O[C@@H]1CN(C)S(=O)(=O)c1ccccc1 | inactive |
| C[C@@H]1CCCCO[C@H](CN(C)S(=O)(=O)c2cccs2)[C@@H](C)CN([C@@H](C)CO)C(=O)c2cc(NC(=O)NC3CCCCC3)ccc2O1 | inactive |
| C[C@H]1CCCCO[C@@H](CN(C)Cc2ccc(C(F)(F)F)cc2)[C@@H](C)CN([C@@H](C)CO)C(=O)c2cc(NC(=O)CCCN(C)C)ccc2O1 | inactive |
| C[C@H]1CN([C@@H](C)CO)C(=O)Cc2cc(NC(=O)NC3CCCCC3)ccc2O[C@H]1CN(C)Cc1ccc(C(F)(F)F)cc1 | active |

| SMILES | cytotoxicity call |
| --- | --- |
| Cc1noc(C)c1S(=O)(=O)Nc1ccc2c(c1)CC(=O)N([C@@H](C)CO)C[C@@H](C)[C@@H](CN(C)C(=O)NC1CCCCC1)O2 | inactive |
| CN(C)c1ncnc2c1ncn2[C@H]1O[C@@H](CO)[C@@H](N)[C@@H]1O | active |
| C[C@@H]1CN([C@H](C)CO)C(=O)c2cc(NC(=O)Nc3ccccc3)ccc2O[C@@H](C)CCCCO[C@H]1CN(C)Cc1ccccc1 | active |
| C[C@@H]1CCCCO[C@H](CN(C)C(=O)CCC(F)(F)F)[C@@H](C)CN([C@H](C)CO)C(=O)c2cc(NC(=O)CCC(F)(F)F)ccc2O1 | inactive |
| C[C@H](CO)N1C[C@H](C)[C@H](CN(C)C(=O)Nc2cccc3ccccc23)Oc2ccc(NC(=O)Nc3ccc(C(F)(F)F)cc3)cc2C1=O | inactive |
| C[C@H]1CN([C@@H](C)CO)C(=O)c2cccc(NC(=O)Nc3ccc(C(F)(F)F)cc3)c2O[C@H]1CN(C)C(=O)NC1CCCCC1 | inactive |
| Cn1c(=O)c2cc(S(=O)(=O)NCCC(=O)NC3CCCC3)ccc2n(C)c1=O | active |
| CN1CCN(C2=Nc3ccccc3Oc3ccc(Cl)cc32)CC1.O=C(O)CCC(=O)O | inactive |
| C[C@H]1CN([C@@H](C)CO)C(=O)c2cc(NS(C)(=O)=O)ccc2O[C@H]1CN(C)S(C)(=O)=O | inactive |
| C[C@H](CO)N1C[C@H](C)[C@@H](CN(C)S(=O)(=O)c2ccccc2F)Oc2ncc(C#Cc3ccncc3)cc2C1=O | inactive |
| C[C@H](CO)N1C[C@H](C)[C@@H](CN(C)C(=O)Nc2ccc(-c3ccccc3)cc2)OCc2ccccc2-c2c(n(C)c3ccccc23)C1=O | inactive |
| CCOC(=O)c1cnn2c(=O)cc(C)[nH]c12 | inactive |
| C/C=C/c1ccc2c(c1)O[C@H](CN(C)S(=O)(=O)c1ccccc1OC)[C@H](C)CN([C@H](C)CO)S2(=O)=O | inactive |
| Cc1ccc(S(=O)(=O)N(C)C[C@@H]2Oc3c(NC(=O)c4cc(C)nn4C)cccc3C(=O)N([C@@H](C)CO)C[C@@H]2C)cc1 | inactive |
| C[C@@H]1CN([C@@H](C)CO)C(=O)c2cc(N(C)C)ccc2O[C@@H](C)CCCCO[C@@H]1CN(C)C(=O)Nc1ccc(C(F)(F)F)cc1 | active |
| CC(C)Cc1nc2ccccc2[nH]1 | inactive |
| Cc1noc(C)c1NC(=O)N(C)C[C@@H]1OCCCC[C@@H](C)Oc2ccc(NC(=O)C3CCCCC3)cc2C(=O)N([C@@H](C)CO)C[C@H]1C | inactive |
| COc1ccc(NC(=O)Nc2ccc3c(c2)C(=O)N([C@H](C)CO)C[C@H](C)[C@H](CN(C)C(=O)Nc2ccc4c(c2)OCO4)OCCCC[C@@H](C)O3)cc1 | inactive |
| CN(C)CCCCNC(=O)[C@@H]1C[C@@H]2C(=O)N[C@@H](CCCC[N+](C)(C)C)C(=O)N2[C@@H]1c1cccc(OCCO)c1 | inactive |
| O=C(CCCCCC(=O)Nc1ccccc1O)N/N=C/[C@H](O)[C@@H](O)[C@@H](O)[C@H](O)C(=O)O | inactive |

| SMILES | cytotoxicity call |
| --- | --- |
| C[C@H](CO)N1C[C@H](C)[C@@H](CN(C)C(=O)CN2CCOCC2)Oc2ncc(-c3cncnc3)cc2C1=O | inactive |
| C[C@@H]1CN([C@@H](C)CO)C(=O)c2cc(NS(=O)(=O)c3cccs3)ccc2O[C@@H]1CN(C)C(=O)Nc1cccc2ccccc12 | inactive |
| Nc1ncnc2c1ncn2[C@@H]1O[C@H](C[C@@H](N)CC[C@H](N)C(=O)O)[C@@H](O)[C@H]1O | inactive |
| Cc1c(-c2c(-c3ccc(F)o3)sc3ncnc(O[C@H](Cc4ccccc4OCc4ccnn4CC(F)(F)F)C(=O)O)c23)ccc(OCCN2CCN(C)CC2)c1Cl | active |
| C[C@@H]1CN([C@H](C)CO)C(=O)c2cc(NC(=O)Cc3cn(C)c4ccccc34)ccc2O[C@@H]1CN(C)Cc1ccc(C(F)(F)F)cc1 | active |
| C[C@@H]1CN([C@@H](C)CO)C(=O)Cc2cc(NC(=O)Nc3ccccc3)ccc2O[C@H]1CN(C)Cc1ccc(C(F)(F)F)cc1 | active |
| Clc1ccc(Cn2cccc2)cn1 | inactive |
| COc1ccc(NC(=O)Nc2ccc3c(c2)C(=O)N([C@@H](C)CO)C[C@@H](C)[C@H](CN(C)Cc2ccc(C(F)(F)F)cc2)OCCCC[C@@H](C)O3)cc1 | active |
| Cc1noc(C)c1NC(=O)N(C)C[C@@H]1OCCCC[C@@H](C)Oc2ccc(NC(=O)NC3CCCCC3)cc2C(=O)N([C@H](C)CO)C[C@H]1C | inactive |
| C[C@H](O)C#Cc1ccc2c(c1)O[C@H](CN(C)C(=O)c1ccccc1)[C@H](C)CN([C@@H](C)CO)S2(=O)=O | inactive |
| COc1ccc(-c2cnc3c(c2)C(=O)N([C@@H](C)CO)C[C@@H](C)[C@H](CN(C)S(=O)(=O)c2ccc(OC)cc2)O3)cc1 | inactive |
| O=C(C[C@H]1CC[C@H]2[C@@H](COC[C@@H](O)CN2C(=O)Nc2ccc(C(F)(F)F)cc2)O1)NCCc1ccncc1 | inactive |
| COc1ccc(NC(=O)Nc2ccc3c(c2)C(=O)N([C@H](C)CO)C[C@H](C)[C@@H](CN(C)CC2CC2)OCCCC[C@H](C)O3)cc1 | inactive |
| COc1ccc([Si](C)(C)[C@H]2[C@H](CCn3cc(CCO)nn3)O[C@@]3(C(=O)N(C)c4ccccc43)[C@@H]2C)cc1 | inactive |
| CSc1ccc2cc(CN(C[C@H]3CCCO3)C(=O)c3ccco3)c(N(C)Cc3csc(C)n3)nc2c1 | inactive |
| C[C@@H]1CN([C@@H](C)CO)C(=O)Cc2cc(NC(=O)Nc3ccc(C(F)(F)F)cc3)ccc2O[C@@H]1CN(C)CC1CCCCC1 | active |
| C[C@@H]1CN([C@@H](C)CO)S(=O)(=O)c2ccc(C#C[C@@H](C)O)cc2O[C@H]1CN(C)C(=O)Nc1ccccc1 | inactive |
| COc1ccc(NC(=O)N(C)C[C@@H]2OCCCC[C@@H](C)Oc3ccc(NC(=O)Nc4ccc5c(c4)OCO5)cc3C(=O)N([C@H](C)CO)C[C@H]2C)cc1 | inactive |
| Cc1noc(C)c1NC(=O)Nc1ccc2c(c1)C(=O)N([C@H](C)CO)C[C@@H](C)[C@H](CN(C)C(=O)Nc1ccccc1)OCCCC[C@@H](C)O2 | inactive |
